Screens as filed in PubChem BioAssay.
Shown are actives, neighbours in structure and some others; about 1.2% of the full set was active somewhere.
RGS7-Gao reg: RGS7-Galphao binding modulators, primary screen, biochemical, multiplexed bead flow cytometry | Guanine nucleotide-binding protein G(o) subunit alpha (Homo sapiens), P09471 | actives lie on both sides | binding response (% of control), % at 10 µM | 220,000 compounds, 0.35% hits | AID 1439, 2008; in the data active means binding response below about 49% or above about 150%; inconclusive means no clear call, values can overlap the other calls; inactive means in between;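 further: fluorescent Galphao held in activated GDP-AlF4 state binding bead-coupled RGS7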
Target sequence (P09471 whole entry, looked up): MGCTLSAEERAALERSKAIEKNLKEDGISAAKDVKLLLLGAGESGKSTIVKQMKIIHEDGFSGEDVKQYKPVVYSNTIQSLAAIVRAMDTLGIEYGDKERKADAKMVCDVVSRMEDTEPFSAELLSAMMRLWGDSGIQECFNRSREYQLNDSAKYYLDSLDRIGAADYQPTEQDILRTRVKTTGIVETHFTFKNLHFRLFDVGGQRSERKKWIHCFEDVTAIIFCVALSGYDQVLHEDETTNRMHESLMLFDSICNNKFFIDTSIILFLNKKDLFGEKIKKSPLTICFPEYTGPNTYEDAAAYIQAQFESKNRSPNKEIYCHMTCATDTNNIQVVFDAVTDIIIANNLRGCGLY
RGS16-Gao: modulators of RGS16 binding to Galphao, primary screen, biochemical, human proteins, multiplexed bead flow cytometry. Regulator of G-protein signaling 16 (Homo sapiens) + Guanine nucleotide-binding protein …. bead-based flow cytometry RGS16-Galphao binding, fluorescence; actives lie on both sides. binding response (% of control), % at 10 µM. 220,000 compounds, 0.38% hits;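 further: Galphao activated by GDP with aluminum fluoride before binding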
Target sequence (O15492 whole entry, looked up): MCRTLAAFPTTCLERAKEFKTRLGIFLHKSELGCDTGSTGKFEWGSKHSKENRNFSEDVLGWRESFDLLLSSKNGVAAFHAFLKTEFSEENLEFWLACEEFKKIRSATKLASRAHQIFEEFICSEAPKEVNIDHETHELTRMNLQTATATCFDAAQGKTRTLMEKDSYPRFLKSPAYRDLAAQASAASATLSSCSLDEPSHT
Target sequence (P09471 whole entry, looked up): as the sequence (P09471 whole entry, looked up) above
RGS4-Gao reg: modulators of RGS4 binding to Galphao, primary screen, biochemical, multiplexed bead flow cytometry; Guanine nucleotide-binding protein G(o) subunit alpha (Homo sapiens), P09471; actives lie on both sides; binding response (% of control), % at 10 µM; 220,000 compounds, 0.33% hits; AID 1415, 2008; in the data active means binding response below about 49% or above about 150%; inactive means in between;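 further: fluorescent Galphao activated with aluminum fluoride binding bead-coupled RGS4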
GSH fluor: compound fluorescence on glutathione beads, profiling panel, artefact control, biophysical, 488/530 nm, flow cytometry; GSH beads flow cytometry, compound fluorescence 488/530 nm; stronger effect = higher value; 190,000 compounds, 0.25% hits; AID 1776, 2009; fluorescence (KMESF) at 10 µM; in the data active means fluorescence above about 89;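 further: glutathione beads carrying GST-tagged Bcl family fusion proteins plus one bare bead set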
RGS8-Gao: RGS8-Galphao binding modulators, primary screen, biochemical, multiplexed bead flow cytometry | actives lie on both sides | response (percent of control binding), % at 10 µM | 220,000 compounds, 0.34% hits | AID 1423, 2008; in the data active means response below about 60% or above about 140%; inactive means in between;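 further: Galphao activated as the GDP aluminium fluoride complex binding bead-coupled RGS8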
Avidin fluor: green autofluorescence of compounds with avidin beads – biophysical, 488/530 nm, flow cytometry, artefact control, profiling panel; fluorescence (KMESF) at 10 µM; AID 1775, 2009; compound fluorescence 488/530 nm; stronger effect = higher value; 220,000 compounds, 0.38% hits; in the data active means fluorescence above about 47
RGS4-Gao HTS: modulators of RGS–Galpha-o binding, primary screen, biochemical, multiplexed beads, flow cytometry, RGS4/7/8/16/19. 1,600 compounds, 99% hits. multiplexed bead flow cytometry. AID 1504, 2009. RGS4–Galpha-o binding response, % at 10 µM. shares compounds with RGS16-Gao;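 further: fluorescently labeled Galpha-o bound to GDP with aluminium fluoride binding biotinylated RGS beads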
Avidin counter: disruption of biotin probe capture by avidin, counter-screen for RGS protein interaction modulators, biochemical, flow cytometry, bead-based. shares compounds with RGS16-Gao. streptavidin beads, fluorescein-biotin binding. inhibition, % at 10 µM. 1,700 tested, under 10 active;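 active means inhibition above 50%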;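 further: median green fluorescence of gated singlet beads compared with DMSO control wells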
RGS8-Gao confirm: RGS8-Galphao binding modulators, confirmation, biochemical, multiplexed bead flow cytometry, single concentration; shares compounds with RGS16-Gao; bead-based flow cytometry RGS8-Galphao binding, fluorescence; actives lie on both sides; binding response (% of control), % at 10 µM; 1,700 compounds, 3% hits; AID 1836, 2009; in the data active means binding response below about 72% or above about 130%; inactive means in between;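 further: Galphao activated as GDP AlF4 complex before binding bead RGS8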
RGS7-Gao single: RGS7-Galphao binding modulators, confirmation, biochemical, multiplexed bead flow cytometry, single concentration; response (percent of control binding), % at 10 µM; AID 1837, 2009; bead-based flow cytometry RGS7-Galphao binding; actives lie on both sides; shares compounds with RGS16-Gao; 1,700 compounds, 7.8% hits; in the data active means response below about 75% or above about 130%; inactive means in between;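 further: fluorescent Galphao activated with GDP and aluminum fluoride binding bead-coupled RGS7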
RGS16-Gao single: modulators of RGS16-Galphao protein binding, confirmation, biochemical, single concentration, multiplexed bead flow cytometry; AID 1838, 2009; 1,700 compounds, 4% hits; bead-based flow cytometry; actives lie on both sides; shares compounds with RGS16-Gao; response (% of control binding), % at 10 µM; in the data active means response below about 74% or above about 130%; inactive means in between;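 further: Galphao activated as the GDP aluminium fluoride complex binding bead-coupled RGS16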
RGS4-Gao confirm: modulators of RGS4-Galphao protein binding, confirmation, biochemical, single concentration, multiplexed bead flow cytometry. AID 1840, 2009. binding response (% of control), % at 10 µM. 1,700 compounds, 4% hits. actives lie on both sides. shares compounds with RGS16-Gao; in the data active means binding response below about 74% or above about 130%; inactive means in between
RGS19-Gao single: regulators of RGS19-Galphao binding, confirmation, biochemical, single point, multiplexed bead flow cytometry. shares compounds with RGS16-Gao. 1,700 compounds, 5% hits. bead-based flow cytometry RGS19-Galphao binding; actives lie on both sides. response (percent of control binding), % at 10 µM; in the data active means response below about 50% or above about 160%; inactive means in between
Hits are given with their value; . = inactive; ? = inconclusive; / = not tested or not shown; [ ] = dose if it differs, or a comment. Unless noted, how the calls were made is not given here.

SMILES | RGS7-Gao reg | RGS16-Gao | RGS4-Gao reg | GSH fluor | RGS8-Gao | Avidin fluor | RGS4-Gao HTS | Avidin counter | RGS8-Gao confirm | RGS7-Gao single | RGS16-Gao single | RGS4-Gao confirm | RGS19-Gao single
COc1ccc(/C=N/NC(=O)c2ccncc2)cc1Cn1nc([N+](=O)[O-])c(Br)c1C | . | . | . | . | . | . | / | / | / | / | / | / | /
COc1ccc(-n2c(C)cc(/C=C3/SC(=S)N(C)C3=O)c2C)cc1 | -5.5 | -2.3 | -20 | . | 2.9 | . | / | . | . | . | . | . | .
Cc1ccc2nc(C)c3c(c2c1)COC3 | -39.6 | . | -72.7 | . | 16.5 | . | / | . | . | . | . | . | .
Cc1nc2ccccc2nc1N/N=C/c1ccc(O)cc1 | ? | . | . | / | . | . | / | / | / | / | / | / | /
Cc1ccc(/C=C/C(=O)Nc2ccccc2C(N)=O)cc1 | . | . | . | . | . | . | / | / | / | / | / | / | /
COc1ccc(S(=O)(=O)Nc2ccc(-n3cccc3)cc2)cc1 | ? | 12.7 | 22.1 | . | 14.2 | . | / | . | . | . | . | . | .
C=CCNc1nc(Nc2ccccc2F)nc(OCC)n1 | . | . | . | . | . | . | / | / | / | / | / | / | /
Oc1[nH]c2ccccc2c1N=Nc1ccccc1 | ? | . | . | / | . | . | / | / | / | / | / | / | /
CCc1nnc(SCc2ccc(OC)c(Br)c2)n1N | 35 | . | 40 | . | 44 | . | / | . | . | . | . | . | .
c1ccc(-c2nc3ccccc3[nH]2)nc1 | 157.5[activator] | . | 169.9[activator] | . | 154.4[activator] | . | / | . | . | . | . | . | .
CC(=O)C1=C(O)C(=O)N(Cc2ccccc2)C1c1cccs1 (stereo not given) | 202[activator] | . | . | . | . | 171 | 119 | . | . | . | . | . | .
CCC(=O)NC(Nc1c(C)n(C)n(-c2ccccc2)c1=O)C(Cl)(Cl)Cl (stereo not given) | . | . | . | . | . | . | / | / | / | / | / | / | /
O=C(CCn1c(=S)oc2ccccc21)Nc1cccc(O)c1 | 9.9 | 12 | 22 | . | 15 | . | / | . | . | . | . | . | .
O=C(Nc1ccc(S(=O)(=O)N2CCOCC2)cc1)c1ccc(Cl)cc1 | ? | . | . | / | . | . | / | / | / | / | / | / | /
CN1CCN(C(=O)c2cn(-c3ccccc3)nc2-c2cccnc2)CC1 | . | . | 152[activator] | . | / | / | / | . | . | . | . | . | .
CCN1CCN(C(=O)CCNC(=O)Cn2ccc3ccccc3c2=O)CC1 | . | . | . | . | . | . | / | / | / | / | / | / | /
Cc1c2c(c(C)n1C)C(C(=O)NC1CCCCC1)N(Cc1ccccc1)C2=O (stereo not given) | . | . | . | . | . | . | / | / | / | / | / | / | /
COc1cc(C(=O)OCC#N)ccc1OCc1c(C)noc1C | ? | . | . | / | . | . | / | / | / | / | / | / | /
Cc1nc2cc(NC(=O)CCS(=O)(=O)c3ccccc3)ccc2s1 | . | . | . | . | . | . | / | / | / | / | / | / | /
c1ccc2c(c1)OCCOCCOc1ccccc1OCCOCCO2 | 191[activator] | . | 187[activator] | . | 145[activator] | . | / | . | . | . | . | . | .
Cc1cccc(N/C=C(\[N+](=O)[O-])S(=O)(=O)c2ccccc2)c1C | ? | . | . | . | . | . | / | / | / | / | / | / | /
Cc1nn(-c2ccccc2)c(N)c1Sc1cccc([N+](=O)[O-])c1 | . | 201.8[activator] | . | . | . | . | 110.7 | . | . | . | . | . | .
CCn1cc(C2=NC(CC(C)C)CO2)c2ccccc21 (stereo not given) | ? | . | . | / | . | . | / | / | / | / | / | / | /
CC1=C(C(=O)Nc2ccc(C)cc2)C(c2cccs2)NC(=S)N1 (stereo not given) | 46 | . | . | . | . | . | 54 | . | . | . | . | . | .
O=c1[nH]c(-c2ccccn2)nc2ccccc12 | . | . | . | . | . | . | / | / | / | / | / | / | /
SMILES | RGS7-Gao reg | RGS16-Gao | RGS4-Gao reg | GSH fluor | RGS8-Gao | Avidin fluor | RGS4-Gao HTS | Avidin counter | RGS8-Gao confirm | RGS7-Gao single | RGS16-Gao single | RGS4-Gao confirm | RGS19-Gao single
CC(=O)c1cccc(N(C(=O)CNC(=O)c2ccco2)C(C(=O)NCc2ccco2)c2ccccc2)c1 (stereo not given) | . | . | . | . | . | . | / | / | / | / | / | / | /
O=C(CN1CCC(n2nnc3cc(F)ccc32)CC1)Nc1ccc2c(c1)CCC2 | / | / | / | . | / | / | / | . | . | . | . | . | .
CC(C)CNC(=O)NC(=O)COC(=O)c1ccccc1Sc1ccc(C(F)(F)F)cc1[N+](=O)[O-] | . | . | . | . | . | . | / | / | / | / | / | / | /
O=C(C=C1CCN(c2ncc(C(F)(F)F)cc2Cl)CC1)NNC(=O)Nc1ccc(Cl)cc1 | . | . | . | . | . | . | / | / | / | / | / | / | /
CCOC(=O)c1ccccc1NC(=O)CSc1nc2c(c(=O)n(C)c(=O)n2C)n1C | . | . | . | . | . | . | / | / | / | / | / | / | /
Cc1nnc(NC(=O)c2ccc(C)c(S(=O)(=O)N3CCOCC3)c2)s1 | . | . | . | . | . | . | / | / | / | / | / | / | /
O/N=C/c1ccc(OCc2ccccc2)c(Br)c1 | . | 3.0 | . | . | . | . | 84 | . | . | . | . | . | .
CCOC(=O)c1cccc(NC(=O)Cn2c(CC(=O)NC)nc3ccccc32)c1 | . | 191[activator] | 172[activator] | . | . | . | / | . | . | . | . | . | .
N#C/C(=C\c1ccc(N2CCOCC2)o1)C(=O)NCCc1ccccc1 | . | . | . | . | . | . | / | / | / | / | / | / | /
